Measurements reported in paper PMC5540273 (PLoS ONE, 2017).

Key:
Details in all cases: concentration: 1 μM,replicates: in singlicate; n = 1
PLK2 = test system: PLK2
PLK3 = test system: PLK3
PLK4 = test system: PLK4
PRKCD = test system: PRKCD
PRKCE = test system: PRKCE
PRKCH = test system: PRKCH
PRKCI = test system: PRKCI
PRKCQ = test system: PRKCQ
PRKD1 = test system: PRKD1
PRKD2 = test system: PRKD2
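Also: KINOMEscan kinase panel screen.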

| Compound | %Inh (PLK2) [%] | %Inh (PLK3) [%] | %Inh (PLK4) [%] | %Inh (PRKCD) [%] | %Inh (PRKCE) [%] | %Inh (PRKCH) [%] | %Inh (PRKCI) [%] | %Inh (PRKCQ) [%] | %Inh (PRKD1) [%] | %Inh (PRKD2) [%] |
| --- | --- | --- | --- | --- | --- | --- | --- | --- | --- | --- |
| Cc1ccc(CC(=O)N2CCc3cc(-c4cn(C)c5ncnc(N)c45)ccc32)cc1 [GSK2634758] | 2 | 0 | 0 | 15 | 15 | 35 | 27 | 33 | 0 | 14 |
| Cn1ccc2ncnc(Oc3ccc(NC(=O)Nc4ccnc(C(F)(F)F)c4)c(Cl)c3)c21 | 0 | 0 | 11 | 0 | 0 | 0 | 0 | 7 | 0 | 4 |
| Cn1ccc2ncnc(Oc3ccc(NC(=O)Nc4cc(C(C)(C)C)on4)c(Cl)c3)c21 | 4 | 7 | 19 | 21 | 0 | 0 | 6 | 27 | 0 | 7 |
| COc1cc2ncn(-c3cc(OCC4CCCCC4)c(C(N)=O)s3)c2cc1OC [GSK204559] | 99.3 | 99.3 | 4 | 24 | 0 | 30 | 0 | 32 | 0 | 0 |
| COc1cc(Nc2nccc(N3CCC(NC(=O)c4cccc(C#N)c4)C3)n2)cc(OC)c1OC (stereo not shown) [GSK1379751] | 0 | 0 | 36 | 0 | 7 | 0 | 0 | 0 | 0 | 0 |
| OCCn1cc(-c2cnc3nnn(Cc4ccc5ncccc5c4)c3n2)cn1 | 0 | 50 | 4 | 0 | 49 | 0 | 0 | 0 | 5 | 0 |
| Cn1ccc2ncnc(Oc3ccc(NC(=O)Nc4cccc(C(F)(F)F)c4)c(F)c3)c21 | 12 | 33 | 31 | 0 | 0 | 0 | 39 | 0 | 0 | 3 |
| Cn1cc(-c2cccc3c(N)c(C(N)=O)nnc23)cn1 | 13 | 17 | 26 | 24 | 10 | 36 | 24 | 53 | 0 | 15 |
| O=C(NOCC1CC1)c1cc(Br)c(F)c(F)c1Nc1ccc(I)cc1Cl | 0 | 4 | 0 | 0 | 6 | 0 | 0 | 13 | 0 | 11 |
| C[C@@H](Oc1cc(-n2cnc3cc(-c4ccncc4)ccc32)sc1C(N)=O)c1ccccc1Cl [GSK479719] | 99.5 |  | 29 | 0 | 18 | 12 | 0 | 2 | 0 | 0 |
| CS(=O)(=O)c1cccc(CNc2nc(Nc3ccc4c(c3)[C@@H]3C[C@@H]4CNC3=O)ncc2C(F)(F)F)c1 | 0 | 0 | 98.7 | 0 | 5 | 0 | 8 | 14 | 22 | 28 |
| CNC(=O)c1ccccc1Nc1nc(Nc2cccc(CS(C)(=O)=O)c2)ncc1C.O=CO [GSK1520489] | 68 | 17 | 100 | 13 | 77 | 0 | 17 | 42 | 0 | 6 |
| C[C@@H](Oc1cc(-n2cnc3ccc(-c4ccncc4)cc32)sc1C(N)=O)c1ccccc1Cl [GSK483724] | 99.3 |  | 0 | 8 | 29 | 33 | 40 | 33 | 0 | 0 |
| CCNCC(Cc1ccccc1)NC(=O)c1cc(Br)c(-c2ccnc3[nH]ccc23)s1.Cl.Cl (stereo not shown) [GSK1383280] | 30 | 47 | 92.3 | 91.7 | 94.5 | 93.1 | 26 | 74 | 77 | 73 |
| COc1ccc(Nc2nccc(N3CCC(NC(=O)c4cccc(C#N)c4)C3)n2)cc1 (stereo not shown) [GSK1379730] | 0 | 0 | 0 | 8 | 0 | 36 | 54 | 0 | 0 | 0 |
| CC(=O)c1c(-c2ccncc2)[nH]c(-c2ccncc2)c1C [GW493036] | 0 | 0 | 0 | 0 | 25 | 13 | 0 | 0 | 2 | 15 |
| Cc1ccc(C(=O)Nc2ccc(Oc3ccc4nc(NC(=O)C5CC5)cn4c3)c(F)c2)c(=O)n1-c1ccccc1 | 0 | 0 | 35 | 0 | 0 | 0 | 28 | 24 | 0 | 0 |

| Compound | %Inh (PLK2) [%] | %Inh (PLK3) [%] | %Inh (PLK4) [%] | %Inh (PRKCD) [%] | %Inh (PRKCE) [%] | %Inh (PRKCH) [%] | %Inh (PRKCI) [%] | %Inh (PRKCQ) [%] | %Inh (PRKD1) [%] | %Inh (PRKD2) [%] |
| --- | --- | --- | --- | --- | --- | --- | --- | --- | --- | --- |
| O=C(Nc1ccccc1)c1cccc(Oc2ccc3nccn3n2)c1 | 5 | 0 | 0 | 0 | 13 | 0 | 5 | 24 | 33 | 0 |
| CC(=O)Nc1nc2cnc(Nc3cc(NC(=O)c4cccc(CC(C)(C)C#N)c4)ccc3C)nc2s1 | 0 | 3 | 18 | 13 | 0 | 14 | 5 | 11 | 0 | 0 |
| CC(C)c1nc(-c2cccc(NS(=O)(=O)c3ccccc3)c2)c(-c2ccnc(Nc3ccc4c(c3)CN(C)CC4)n2)s1 [GSK1649598] | 0 | 0 | 99.8 | 0 | 0 | 0 | 45 | 11 | 93.9 | 99.9 |
| Cl.Cl.NC[C@H](CC1CCCCC1)NC(=O)c1ccc(-c2ccnc3[nH]ccc23)s1 [GSK1581428] | 0 | 0 | 41 | 100 | 98.5 | 100 | 22 | 95.3 | 91.8 | 96.7 |
| N#Cc1cccc(C(=O)NC2CCN(c3ccnc(Nc4ccc(F)cc4)n3)C2)c1 (stereo not shown) [GSK1379708] | 0 | 0 | 0 | 0 | 0 | 0 | 23 | 0 | 0 | 0 |
| Nc1nccc(-c2ccc3c(N)n[nH]c3c2)n1 [GSK1034945] | 0 | 0 | 0 | 0 | 0 | 11 | 3 | 21 | 0 | 0 |
| CC(C(=O)NC1CCN(c2ccnc(Nc3ccc(F)cc3)n2)C1)c1ccc(Cl)cc1 (stereo not shown) [GSK1379713] | 0 | 0 | 0 | 0 | 3 | 8 | 11 | 21 | 0 | 0 |
| Cn1ccc2ncnc(Oc3ccc(NC(=O)Nc4cnn(C(C)(C)C)c4)c(Cl)c3)c21 | 1 | 11 | 31 | 27 | 0 | 0 | 10 | 21 | 0 | 13 |
| C[C@@H]1CNc2c(sc3ccc4nc(-c5ccncc5)ccc4c23)C(=O)N1 | 1 | 8 | 92.7 | 22 | 65 | 0 | 0 | 8 | 49 | 12 |
| C[C@@H]1CCN(C(=O)N2CCCC2)C[C@@H]1N(C)c1ncnc2[nH]ccc12 | 20 | 21 | 44 | 17 | 17 | 13 | 30 | 0 | 0 | 54 |
| Cn1ccc2ncnc(Oc3ccc(NC(=O)Nc4cncc(C(F)(F)F)c4)c(Cl)c3)c21 | 0 | 0 | 0 | 2 | 0 | 20 | 0 | 23 | 0 | 0 |
| CN(c1ccccc1CNc1nc(Nc2ccc3c(c2)CC(=O)N3)ncc1C(F)(F)F)S(C)(=O)=O | 80 | 49 | 61 | 73 | 58 | 0 | 0 | 80 | 51 | 31 |
| CS(=O)c1ccc(-c2coc3ccc(-c4n[nH]c(=O)o4)cc23)cc1 (stereo not shown) | 4 | 6 | 34 | 24 | 7 | 0 | 8 | 2 | 0 | 4 |
| C[C@@H](Oc1cc(-n2cnc3cc(-c4cnn(C)c4)ccc32)sc1C(N)=O)c1ccccc1Cl [GSK580432] | 99.5 |  | 64 | 23 | 1 | 0 | 46 | 35 | 0 | 0 |
| Cc1ccc2c(-c3ccnc(Nc4ccc(C(F)(F)F)cc4)n3)cnn2n1 [GW819776] | 15 | 33 | 9 | 5 | 0 | 0 | 22 | 0 | 0 | 0 |
| COC(=O)Nc1nc2cc(Oc3ccc(NC(=O)Nc4cc(C(F)(F)F)ccc4Cl)cc3)ccc2[nH]1.Cl [GW697465] | 0 | 0 | 0 | 0 | 11 | 7 | 0 | 6 | 0 | 1 |
| CCn1c(-c2nonc2N)nc2cncc(CNC3CCNCC3)c21.Cl [SB-747651] | 0 | 0 | 0 | 77 | 66 | 89 | 10 | 43 | 0 | 0 |
